{
  "source": "PubChem BioAssay (NCATS)",
  "note": "Inconclusive results are not listed. Where a call stands in place of a potency, no number is given. Active and inactive are the calls of the source. Calls follow the shape of the dose curve; as a rule, active = well fitted cell-killing curve with a large enough effect; inconclusive = small, poorly fitted or top-dose-only effect; inactive = no such curve, though single readings can be large or run the other way. Potency is read from the fitted curve at half-maximal effect.",
  "data": [
    {"experiment": "qHTS of pediatric cancer cell lines to identify multiple opportunities for drug repurposing: Primary screen for Rh41 cells (AID 1347108); also: nearly all actives have a fitted effect of over 70% in size", "conditions": "Rh41 rhabdomyosarcoma viability, CellTiter-Glo luminescence, 48 h; series mostly up to 46 µM", "method_in_brief": "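Luminescence from CellTiter-Glo served as readout of metabolically active cells after 48 h compound exposure. Titrations: MIPE 11-point, from 0.78 nM; NPC 8-point, from 0.59 nM (final). Concentration-response curves came straight from the primary screen.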", "values": [
      {"smiles": "C[C@](O)(CS(=O)(=O)c1ccc(F)cc1)C(=O)Nc1ccc(C#N)c(C(F)(F)F)c1", "Potency": "2.96 µM (active)"},
      {"smiles": "CC(=O)OCC1=C(C(=O)O)N2C(=O)[C@@H](N)[C@H]2SC1", "Potency": "inactive"},
      {"smiles": "C[C@]12CCC(=O)C=C1CC[C@@H]1[C@H]3CC[C@](C)(O)[C@@]3(C)CC[C@@H]12", "Potency": "38.9 µM (active)"},
      {"smiles": "CCN[C@H](C)Cc1cccc(C(F)(F)F)c1", "Potency": "inactive"},
      {"smiles": "C[N+]1(CCF)[C@@H]2CC[C@H]1CC(OC(=O)C(O)(c1ccccc1)c1ccccc1)C2", "note": "(some centres not stated)", "Potency": "inactive"},
      {"smiles": "O=c1[nH]oc2c1CCNC2", "Potency": "inactive"},
      {"smiles": "C[C@]12CC[C@H]3[C@@H](CCC4=CC(=O)CC[C@@H]43)[C@@H]1CC[C@@H]2OC(=O)CCC1CCCCC1", "Potency": "inactive"},
      {"smiles": "Nc1nc(N)nc(NC2CC2)n1", "Potency": "inactive"},
      {"smiles": "CCOP(=S)(OCC)Oc1ccc2c(C)c(Cl)c(=O)oc2c1", "Potency": "inactive"},
      {"smiles": "C[C@]12CCC(=O)C=C1CC[C@@H]1[C@@H]2CC[C@]2(C)C(=O)CC[C@@H]12", "Potency": "inactive"},
      {"smiles": "O=C1CN=C(c2ccccc2)c2cc([N+](=O)[O-])ccc2N1", "Potency": "inactive"},
      {"smiles": "C[C@]12CC[C@@H]3c4ccc(OC(=O)N(CCCl)CCCl)cc4CC[C@H]3[C@@H]1CC[C@@H]2O", "Potency": "inactive"},
      {"smiles": "C[C@]12CC[C@H]3[C@@H](CC[C@@]45O[C@H]4C(O)=C(C#N)C[C@]35C)[C@H]1CC[C@H]2O", "Potency": "20.9 µM (active)"},
      {"smiles": "O=C1c2ccccc2C(=O)c2ccccc21", "Potency": "inactive"},
      {"smiles": "CC(NC(C)(C)C)C(=O)c1cccc(Cl)c1", "note": "(configuration not stated)", "Potency": "inactive"},
      {"smiles": "CC(=O)NC1CCSC1=O", "note": "(configuration not stated)", "Potency": "inactive"},
      {"smiles": "CCC(CC)(CNC(=O)CCCO)c1cccc(OC)c1", "Potency": "inactive"}
    ]}
  ]
}
